A selection: hits, their analogues and other compounds. The true share with any hit is near 28%.
PLK1 PBD inh – Plk1 polo box domain binding inhibitors, primary screen, biochemical, fluorescence polarization; inhibition, %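 (tested at about 20 µM)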; 97,000 tested, 0.13% active; Serine/threonine-protein kinase PLK1 (Homo sapiens), P53350; AID 693, 2007; Plk1 PBD phosphopeptide binding; in the data active means inhibition above about 34%, passing the limit was not always enough
Target sequence (P53350 whole entry, looked up, the tested form may be a part): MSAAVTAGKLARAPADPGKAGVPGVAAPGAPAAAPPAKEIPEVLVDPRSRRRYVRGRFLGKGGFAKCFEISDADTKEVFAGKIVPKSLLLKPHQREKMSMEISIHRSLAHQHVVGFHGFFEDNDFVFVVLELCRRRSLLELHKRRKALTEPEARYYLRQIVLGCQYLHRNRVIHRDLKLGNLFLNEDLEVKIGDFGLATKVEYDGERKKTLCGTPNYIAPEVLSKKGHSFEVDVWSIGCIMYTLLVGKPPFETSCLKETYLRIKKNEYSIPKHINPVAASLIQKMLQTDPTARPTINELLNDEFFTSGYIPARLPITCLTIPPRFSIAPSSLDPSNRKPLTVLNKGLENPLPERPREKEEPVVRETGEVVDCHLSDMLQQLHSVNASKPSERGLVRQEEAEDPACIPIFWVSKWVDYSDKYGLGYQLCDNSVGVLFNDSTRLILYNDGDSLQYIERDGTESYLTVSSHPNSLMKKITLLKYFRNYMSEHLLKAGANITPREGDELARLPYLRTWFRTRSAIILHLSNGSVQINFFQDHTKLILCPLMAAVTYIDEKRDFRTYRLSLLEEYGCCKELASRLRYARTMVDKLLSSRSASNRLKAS
CYP2C19 activ – human CYP2C19 activators, primary screen, biochemical, luminescence; Cytochrome P450 2C19 (Homo sapiens), P33261; recombinant CYP2C19, luciferin-H EGE luminescence; hits give high values; 0 = fully inhibited enzyme, 1 = untreated enzyme; activation factor at 5 µM; 96,000 tested, under 10 active;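 active means activation factor of at least 2 at 5 µM in the primary screen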;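 further: 0 = wells with 2.5 mM tranylcypromine and 1 = vehicle-only wells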
CYP2C19 inhib – blockers of cytochrome P450 2C19 activity – biochemical, luminescence, ADME assay, primary screen. inhibition, % at 5 µM. P33261. 96,000 tested, 21% active. AID 778, 2007. CYP2C19 Supersomes, luciferin-H EGE luminescence, 30 min;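 active means CYP2C19 inhibition above a set limit at 5 µM in the primary screen, cut at about 50% in these data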;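 further: plate controls were negative control wells for no effect and 2.5 mM tranylcypromine positive control for full effect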
CYP2C9 inhib – blockers of cytochrome P450 2C9 activity – biochemical, luminescence, ADME assay, primary screen; P11712; CYP2C9 Supersomes, luciferin-H conversion; inhibition, % at 5 µM; 96,000 tested, 20% active;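 active means blocking of liver enzyme CYP2C9 beyond about 50% at 5 µM, limit read from the data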
PLK1 inh – human PLK1 kinase inhibitors, primary screen, biochemical, TR-FRET; inhibition, % at 10 µM; AID 619, 2007; Serine/threonine-protein kinase PLK1 (Homo sapiens), P53350; 97,000 tested, 0.53% active; recombinant PLK1 kinase, TR-FRET peptide phosphorylation;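 active means inhibition of 50% or more in the single-concentration screen; inactive means inhibition below 50%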;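 further: 0% = DMSO max control and 100% = H-89 dihydrochloride min control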
CYP2C9 act – human CYP2C9 activators, primary screen, biochemical, luminescence; 96,000 tested, 1.4% active; Cytochrome P450 2C9 (Homo sapiens), P11712; activation factor at 5 µM; recombinant CYP2C9, luciferin-H conversion; hits give high values; factor 1 = untreated enzyme, 0 = blocked;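 active means activation factor of 2 or more for CYP2C9 at a 5 µM dose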;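 further: 0 = sulfaphenazole-blocked wells and 1 = vehicle-only wells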
* marks the source's active call; other numbers are inactive results.

Results for [O-][n+]1c2ccc3nonc3c2nn1-c1ccccc1Cl ?
CYP2C19 activ: 0.6; CYP2C19 inhib: 43; CYP2C9 inhib: 20; CYP2C9 act: 0.8

How did COc1cccc(NC(=O)Cn2cc3c(n2)CCCCC3)c1 do in these assays?
PLK1 PBD inh: -2; CYP2C19 activ: 0.9; CYP2C19 inhib: 10; CYP2C9 inhib: 6; PLK1 inh: -6; CYP2C9 act: 0.9

How did Cc1ccc(C(=O)COC(=O)CNC(=O)c2ccco2)cc1 do in these assays?
PLK1 PBD inh: -4; CYP2C19 activ: 0.5; CYP2C19 inhib: 45; CYP2C9 inhib: 10; PLK1 inh: -6; CYP2C9 act: 0.9

How did COC(=O)c1cc2n3ccccc3c(C)c(-c3ccccc3)c-2c1C(=O)OC do in these assays?
PLK1 PBD inh: 4; CYP2C19 activ: 0.5; CYP2C19 inhib: 54*; CYP2C9 inhib: 81*; PLK1 inh: -6; CYP2C9 act: 0.2

How did O=C(Nc1ccc(Cl)c(Cl)c1)N(CCCN1CCOCC1)Cc1cccs1 do in these assays?
PLK1 PBD inh: 28; CYP2C19 activ: 0.1; CYP2C19 inhib: 89*; CYP2C9 inhib: 84*; PLK1 inh: -8; CYP2C9 act: 0.2

How did O=C(NCCC1=CCCCC1)c1ccc(Br)o1 do in these assays?
PLK1 PBD inh: 7; CYP2C19 activ: 0.1; CYP2C19 inhib: 90*; CYP2C9 inhib: 59*; PLK1 inh: 2; CYP2C9 act: 0.4

What do the screens show for `CCOc1ccc(C2NC(=O)c3ccccc3O2)cc1` (stereo not given)?
PLK1 PBD inh: -10; CYP2C19 activ: 0.6; CYP2C19 inhib: 40; CYP2C9 inhib: 15; PLK1 inh: -6; CYP2C9 act: 0.8

Results for COc1cccc(NC(=O)CNC(=O)c2ccc(F)cc2)c1 ?
PLK1 PBD inh: 7; CYP2C19 activ: 0.5; CYP2C19 inhib: 53*; CYP2C9 inhib: 42; PLK1 inh: -12; CYP2C9 act: 0.6

What do the screens show for `c1cc(-c2nnc3sc(C4CCCCC4)nn23)ccn1`?
CYP2C19 activ: 0.1; CYP2C19 inhib: 88*; CYP2C9 inhib: 21; CYP2C9 act: 0.8

Results for COc1ccc(N2CCN(C(=O)CCc3ccc(S(=O)(=O)NC(C)C)cc3)CC2)cc1 ?
PLK1 PBD inh: -6; PLK1 inh: -10

How did COc1ccc(Cl)cc1-n1c(C)cc(C=O)c1C do in these assays?
PLK1 PBD inh: -5; CYP2C19 activ: 0.1; CYP2C19 inhib: 87*; CYP2C9 inhib: 60*; PLK1 inh: -10; CYP2C9 act: 0.4

Results for COc1ccc(F)cc1S(=O)(=O)N1CCN(Cc2ccc3c(c2)OCO3)CC1 ?
PLK1 PBD inh: -9; CYP2C19 activ: 0.4; CYP2C19 inhib: 56*; CYP2C9 inhib: 28; PLK1 inh: -11; CYP2C9 act: 0.7

What do the screens show for `CC1Cc2cc(/C(O)=C3\C(=O)C(=O)N(CCN(C)C)C3c3ccccc3F)ccc2O1` (stereo not given)?
PLK1 PBD inh: -7; CYP2C19 activ: 1; CYP2C19 inhib: -4; CYP2C9 inhib: -5; PLK1 inh: -15; CYP2C9 act: 1.1

What do the screens show for `Cc1csc(NC(=O)C2CCN(S(=O)(=O)c3ccc4c(c3)oc(=O)n4C)CC2)n1`?
PLK1 PBD inh: -19; CYP2C19 activ: 0.7; CYP2C19 inhib: 25; CYP2C9 inhib: -28; PLK1 inh: -9; CYP2C9 act: 1.3

How did CC1=CCC2C(=O)N(Cc3ccccc3)C(=O)C2C1 (stereo not given) do in these assays?
PLK1 PBD inh: -15; CYP2C19 activ: 0.6; CYP2C19 inhib: 40; CYP2C9 inhib: 32; PLK1 inh: -11; CYP2C9 act: 0.7

What do the screens show for `O=C(CC(C(=O)O)C1CCCO1)NCc1ccccc1` (stereo not given)?
CYP2C19 activ: 1.2; CYP2C19 inhib: -17; CYP2C9 inhib: -18; CYP2C9 act: 1.2

What do the screens show for `COc1ccc(C(=O)OCC(=O)NCc2ccco2)cc1OC`?
PLK1 PBD inh: 16; CYP2C19 activ: 1; CYP2C19 inhib: -4; CYP2C9 inhib: -10; PLK1 inh: -2; CYP2C9 act: 1.1

How did Cc1onc(-c2ccccc2)c1C(=O)N1CCN(C)CC1 do in these assays?
PLK1 PBD inh: 19; CYP2C19 activ: 1.1; CYP2C19 inhib: -15; CYP2C9 inhib: -19; PLK1 inh: -6; CYP2C9 act: 1.2

How did O=C(CSc1nnc(Cc2cc(=O)[nH]c(=O)[nH]2)n1-c1ccccc1)NCC1CCCO1 (stereo not given) do in these assays?
PLK1 PBD inh: 14; CYP2C19 activ: 1.1; CYP2C19 inhib: -10; CYP2C9 inhib: -4; PLK1 inh: -10; CYP2C9 act: 1

Results for Cc1nn(-c2ccccc2)c(C)c1/C=N/NC(=O)c1cc(C23CC4CC(CC(C4)C2)C3)[nH]n1 ?
PLK1 PBD inh: 10; CYP2C19 activ: 0.8; CYP2C19 inhib: 16; CYP2C9 inhib: 53*; PLK1 inh: -7; CYP2C9 act: 0.5

How did COC(=O)C1=C(C)N(c2ccccc2)/C(=C/c2cccs2)C1=O do in these assays?
PLK1 PBD inh: 8; CYP2C19 activ: 1; CYP2C19 inhib: 0; CYP2C9 inhib: 11; PLK1 inh: -10; CYP2C9 act: 0.9

How did O=C(NCc1ccc2c(c1)OCO2)c1cnc2n(c1=O)CCS2 do in these assays?
PLK1 PBD inh: -29; CYP2C19 activ: 0.8; CYP2C19 inhib: 24; CYP2C9 inhib: -14; PLK1 inh: -2; CYP2C9 act: 1.1

Results for O=C(NCC(c1cccnc1)N1CCN(c2ccccc2F)CC1)OCc1ccccc1 (stereo not given) ?
PLK1 PBD inh: -18; CYP2C19 activ: 0.1; CYP2C19 inhib: 91*; CYP2C9 inhib: 94*; PLK1 inh: -2; CYP2C9 act: 0.1

Results for Cc1ccc(-c2noc(CSc3nnc(CCc4ccccc4)n3-c3ccccc3)n2)cc1 ?
PLK1 PBD inh: -13; CYP2C19 activ: 0.2; CYP2C19 inhib: 83*; CYP2C9 inhib: 76*; PLK1 inh: -8; CYP2C9 act: 0.2

Results for Cc1ccc(CS(=O)(=O)CCC(=O)NCCN2CCCC2)cc1 ?
PLK1 PBD inh: 1; CYP2C19 activ: 1.1; CYP2C19 inhib: -6; CYP2C9 inhib: 16; PLK1 inh: -9; CYP2C9 act: 0.8

Results for Clc1nc2sccn2c1/C=N/n1cnc2ccccc21 ?
CYP2C19 activ: 0.7; CYP2C19 inhib: 25; CYP2C9 inhib: 21; CYP2C9 act: 0.8

How did O=C(Nc1cccc(-c2cn3cccnc3n2)c1)c1ccco1 do in these assays?
PLK1 PBD inh: -6; CYP2C19 activ: 0.9; CYP2C19 inhib: 6; CYP2C9 inhib: 23; PLK1 inh: -7; CYP2C9 act: 0.8

Results for COc1ccc(C(=O)c2ccc(OC)c(N)c2)cc1N ?
PLK1 PBD inh: -16; CYP2C19 activ: 0.8; CYP2C19 inhib: 22; CYP2C9 inhib: -156; PLK1 inh: -9; CYP2C9 act: 2.6*

Results for CCC(C)C(=O)N1c2ccccc2C(=C2SC(C(=O)OC)=C(C(=O)OC)S2)C(=S)C1(C)C (stereo not given) ?
PLK1 PBD inh: 22; CYP2C19 activ: 0.2; CYP2C19 inhib: 76*; CYP2C9 inhib: 72*; PLK1 inh: -19; CYP2C9 act: 0.3

How did CC(C)(C)n1cnc2cc(NS(=O)(=O)c3ccccc3)ccc21 do in these assays?
PLK1 PBD inh: 6; CYP2C19 activ: 0.2; CYP2C19 inhib: 79*; CYP2C9 inhib: 28; PLK1 inh: -8; CYP2C9 act: 0.7

Screens: PubChem, several laboratories
